Source: the supplement of paper PMC6555819

Assays:
Assay in all cases: PBM binding z-score (relative to random genomic background probes); higher = stronger binding; sequences stand for … in GC…GCGATTGACAGCGTAGAATGAAGG
[1] = tested on: PPARg:RXRa DBDmut IVT, anti-RXR (DBD mutation: RXRa K156A/R161A, NR concentration 270 nM, RXRa partner concentration 90 nM)
In short: (§1)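 The probes on custom Agilent 4×180K protein-binding microarrays were double-stranded, with 34-nt variable regions bearing direct-repeat seeds, single-nucleotide variants, half-site ablations and random human genomic background sequences. Incubation lasted 1 h with ligand-free nuclear receptor dimers in PBS pH 7.4, 2% milk, 0.02% Triton X-100, 1 mM DTT, 0.2 mg/mL BSA and 0.4 mg/ml salmon testes DNA. Antibodies against each partner (one per run) detected bound dimers, and fluorescence scans were regression-normalized. Binding z-scores take the random background probes as reference.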

[2] = tested on: PPARg:RXRa IVT, anti-PPARg (NR concentration 270 nM, RXRa partner concentration 90 nM)
In short: as §1

[3] = tested on: PPARg DBDmut:RXRa IVT, anti-PPARg (DBD mutation: PPARg1 K132A/R137A, NR concentration 270 nM, RXRa partner concentration 90 nM)
In short: as §1

[4] = tested on: PPARg DBDmut IVT, anti-PPARg (DBD mutation: PPARg1 K132A/R137A, NR concentration 270 nM)
In short: as §1

[5] = tested on: PPARg homodimer (NR concentration 180 nM)
In short: as §1

[6] = tested on: PXR:RXRa (NR concentration 270 nM, RXRa partner concentration 90 nM)
In short: as §1

[7] = tested on: PXR homodimer (NR concentration 270 nM)
In short: as §1

[8] = tested on: RARa:RXR (NR concentration 270 nM, RXRa partner concentration 90 nM)
In short: as §1

[9] = tested on: RARa homodimer (NR concentration 270 nM)
In short: as §1

[10] = tested on: RARb:RXRa (NR concentration 270 nM, RXRa partner concentration 90 nM)
In short: as §1

[11] = tested on: RARb homodimer (NR concentration 270 nM)
In short: as §1

[12] = tested on: RARg:RXRa (NR concentration 270 nM, RXRa partner concentration 90 nM)
In short: as §1

[13] = tested on: RARg homodimer (NR concentration 270 nM)
In short: as §1

[14] = tested on: RXRa DBDmut IVT, anti-RXR (DBD mutation: RXRa K156A/R161A, NR concentration 90 nM)
In short: as §1

[15] = tested on: RXRa homodimer (NR concentration 180 nM)
In short: as §1

[16] = tested on: THRa:RXRa (NR concentration 90 nM, RXRa partner concentration 90 nM)
In short: as §1

[17] = tested on: THRa homodimer (NR concentration 90 nM)
In short: as §1

[18] = tested on: VDR homodimer (NR concentration 270 nM)
In short: as §1

AATACAGGGTCACTAGGACAGAGTAGGTACGAAT
PBM binding z-score [1]: 3.86 | PBM binding z-score [2]: 5.7 | PBM binding z-score [3]: 2.64 | PBM binding z-score [4]: 3.05 | PBM binding z-score [5]: 2.54 | PBM binding z-score [6]: 3.17 | PBM binding z-score [7]: 0.566 | PBM binding z-score [8]: 4.21 | PBM binding z-score [9]: 1.62 | PBM binding z-score [10]: 4.27 | PBM binding z-score [11]: 3.32 | PBM binding z-score [12]: 5.16 | PBM binding z-score [13]: 4.79 | PBM binding z-score [14]: 2.9 | PBM binding z-score [15]: 5.5 | PBM binding z-score [16]: 3.64 | PBM binding z-score [17]: 1.72 | PBM binding z-score [18]: 2.97

TCATATAGGTAAAGGTGAAAGTCGAACGATATGA
PBM binding z-score [1]: 3.76 | PBM binding z-score [2]: 4.23 | PBM binding z-score [3]: 1.81 | PBM binding z-score [4]: 1.2 | PBM binding z-score [5]: 1.04 | PBM binding z-score [6]: 1.13 | PBM binding z-score [7]: -0.047 | PBM binding z-score [8]: 1.71 | PBM binding z-score [9]: 0.402 | PBM binding z-score [10]: 2.1 | PBM binding z-score [11]: 1.71 | PBM binding z-score [12]: 1.65 | PBM binding z-score [13]: 1.43 | PBM binding z-score [14]: 0.845 | PBM binding z-score [15]: 2.33 | PBM binding z-score [16]: 1.38 | PBM binding z-score [17]: -0.106 | PBM binding z-score [18]: 0.236

AGAATGAGGTTATACGTATATCAGGGAAGAAAGT
PBM binding z-score [1]: 2.88 | PBM binding z-score [2]: 2.25 | PBM binding z-score [3]: 1.21 | PBM binding z-score [4]: 1.56 | PBM binding z-score [5]: 1.21 | PBM binding z-score [6]: 1.45 | PBM binding z-score [7]: 0.473 | PBM binding z-score [8]: 1.92 | PBM binding z-score [9]: 0.666 | PBM binding z-score [10]: 1.44 | PBM binding z-score [11]: 0.94 | PBM binding z-score [12]: 1.77 | PBM binding z-score [13]: 1.35 | PBM binding z-score [14]: 1.42 | PBM binding z-score [15]: 2.34 | PBM binding z-score [16]: 2.5 | PBM binding z-score [17]: 0.645 | PBM binding z-score [18]: 0.832

CCTACTTGGCCACGAAAGGTCATTGATTCAGTGA
PBM binding z-score [1]: 1.97 | PBM binding z-score [2]: 2.14 | PBM binding z-score [3]: 0.246 | PBM binding z-score [4]: 0.627 | PBM binding z-score [5]: 3.9 | PBM binding z-score [6]: 5.3 | PBM binding z-score [7]: 1.97 | PBM binding z-score [8]: 5.51 | PBM binding z-score [9]: 2.48 | PBM binding z-score [10]: 4.09 | PBM binding z-score [11]: 4.61 | PBM binding z-score [12]: 4.77 | PBM binding z-score [13]: 4.41 | PBM binding z-score [14]: 1.36 | PBM binding z-score [15]: 5.16 | PBM binding z-score [16]: 3.44 | PBM binding z-score [17]: 1.3 | PBM binding z-score [18]: 2.78

CCAGACAGGTGGGAAGGTAACTCAGCCTCGATTA
PBM binding z-score [1]: -0.289 | PBM binding z-score [2]: -0.383 | PBM binding z-score [3]: -0.344 | PBM binding z-score [4]: -0.717 | PBM binding z-score [5]: 0.689 | PBM binding z-score [6]: -0.359 | PBM binding z-score [7]: 0.0826 | PBM binding z-score [8]: -0.164 | PBM binding z-score [9]: 0.496 | PBM binding z-score [10]: -0.0117 | PBM binding z-score [11]: 0.465 | PBM binding z-score [12]: -0.192 | PBM binding z-score [13]: -0.24 | PBM binding z-score [14]: -0.499 | PBM binding z-score [15]: -0.186 | PBM binding z-score [16]: -0.392 | PBM binding z-score [17]: 0.393 | PBM binding z-score [18]: -0.38

CCTACTGGGCCAAAAAGGTCATTGCTGCCGATAA
PBM binding z-score [1]: 4.17 | PBM binding z-score [2]: 4.29 | PBM binding z-score [3]: 0.288 | PBM binding z-score [4]: -0.116 | PBM binding z-score [5]: 3.92 | PBM binding z-score [6]: 4.87 | PBM binding z-score [7]: 3.45 | PBM binding z-score [8]: 5.19 | PBM binding z-score [9]: 0.902 | PBM binding z-score [10]: 3.98 | PBM binding z-score [11]: 4.46 | PBM binding z-score [12]: 4.63 | PBM binding z-score [13]: 4.02 | PBM binding z-score [14]: 0.7 | PBM binding z-score [15]: 4.99 | PBM binding z-score [16]: 2.99 | PBM binding z-score [17]: 0.486 | PBM binding z-score [18]: 2.98

ATCGAAAGGTCGTGAGGGGAGTATACAGAAAGGC
PBM binding z-score [1]: 0.526 | PBM binding z-score [2]: 2.01 | PBM binding z-score [3]: 1.57 | PBM binding z-score [4]: 0.649 | PBM binding z-score [5]: 2.22 | PBM binding z-score [6]: 2.99 | PBM binding z-score [7]: 0.725 | PBM binding z-score [8]: 3.78 | PBM binding z-score [9]: 0.753 | PBM binding z-score [10]: 4.03 | PBM binding z-score [11]: 2.78 | PBM binding z-score [12]: 4.4 | PBM binding z-score [13]: 3.89 | PBM binding z-score [14]: 1.72 | PBM binding z-score [15]: 5.16 | PBM binding z-score [16]: 2.72 | PBM binding z-score [17]: 0.843 | PBM binding z-score [18]: 1.42

CCTTACGGGTCACTGACAGGGTATAGCATTTGGA
PBM binding z-score [1]: 2.63 | PBM binding z-score [2]: 3.31 | PBM binding z-score [3]: 0.282 | PBM binding z-score [4]: 0.192 | PBM binding z-score [5]: 1.91 | PBM binding z-score [6]: 2.87 | PBM binding z-score [7]: -0.101 | PBM binding z-score [8]: 3.64 | PBM binding z-score [9]: 0.315 | PBM binding z-score [10]: 3.73 | PBM binding z-score [11]: 2.82 | PBM binding z-score [12]: 5.05 | PBM binding z-score [13]: 4.61 | PBM binding z-score [14]: 1.26 | PBM binding z-score [15]: 4.55 | PBM binding z-score [16]: 2.32 | PBM binding z-score [17]: -0.0972 | PBM binding z-score [18]: 0.873
